Assay results: PubChem BioAssay
Activity calls are given as the source filed them.

Tests used:
Albumin (Bos taurus) = Albumin (Bos taurus) (UniProt P02769); test: bovine serum albumin binders on microarray, profiling panel, artefact control for SMM control protein annotation, biochemical, small-molecule microarray, Alexa647 label, 635/667 nm fluorescence (AID 1118); conditions: BSA-A647 binding, fluorescence 635 nm, higher = more signal;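 also: score merges 667 nm emission intensity and signal-to-noise per printed compound spot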
Chain of Albumin (Bos taurus) (P02769 whole entry, looked up): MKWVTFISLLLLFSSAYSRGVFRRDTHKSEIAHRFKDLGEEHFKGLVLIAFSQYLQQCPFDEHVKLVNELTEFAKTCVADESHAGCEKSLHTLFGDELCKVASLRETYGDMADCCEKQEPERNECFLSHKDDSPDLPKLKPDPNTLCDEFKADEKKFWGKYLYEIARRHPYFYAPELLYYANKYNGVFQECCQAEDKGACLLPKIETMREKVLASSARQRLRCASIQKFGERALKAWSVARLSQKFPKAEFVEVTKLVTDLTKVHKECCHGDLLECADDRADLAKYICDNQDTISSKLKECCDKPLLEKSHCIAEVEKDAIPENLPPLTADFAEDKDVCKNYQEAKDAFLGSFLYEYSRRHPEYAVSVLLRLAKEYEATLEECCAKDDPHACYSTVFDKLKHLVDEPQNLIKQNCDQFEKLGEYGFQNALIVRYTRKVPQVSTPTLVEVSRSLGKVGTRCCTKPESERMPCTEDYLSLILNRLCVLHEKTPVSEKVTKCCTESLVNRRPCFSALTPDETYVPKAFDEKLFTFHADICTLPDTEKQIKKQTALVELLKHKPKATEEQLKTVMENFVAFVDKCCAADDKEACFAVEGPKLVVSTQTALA

[1] = small-molecule microarray binders of probe aXIP, primary screen, biochemical, NeuroSMM set, 635/667 nm fluorescence (AID 1119); conditions: higher = more signal, called active from +8 up or from −8 down;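 also: probe is the protein aXip251-270 applied at 1 µg/mL to compound-printed slides; binding of probe to printed compounds measured as 667 nm fluorescence plus signal to noise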
[2] = small-molecule binders of probe aNOTCH3, primary screen, biochemical, small-molecule microarray, 635/667 nm fluorescence (AID 1120); conditions: higher = more signal;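 also: probe is a biotin-tagged antibody raised against NOTCH3 rather than NOTCH3 protein; score merges spot fluorescence near 667 nm with spot signal to noise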
[3] = small-molecule binders of probe aNOTCH2, primary screen, biochemical, small-molecule microarray, 635/667 nm fluorescence (AID 1121); conditions: higher = more signal;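 also: score merges feature fluorescence read at 667 nm with its signal to noise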
[4] = molecular target: Carbonic anhydrase 2 (Homo sapiens) (UniProt P00918); test: CAII small-molecule binders, profiling panel, biochemical, small-molecule microarray, Alexa647-labelled CAII (AID 1122); conditions: CAII-A647 binding fluorescence, higher = more signal
[5] = COS7 lysate on small-molecule microarray, probe aHis, 635 nm (AID 1123); conditions: COS7 cell lysate, fluorescence, higher = more signal;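 also: z-score combines 667nm fluorescence intensity with signal-to-noise per printed compound spot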
[6] = compound binding in COS7 lysate, probe aLAP1, primary screen, cell lysate, small-molecule microarray (AID 1124); conditions: probe aLAP1, fluorescence, higher = more signal;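 also: lysate comes from COS7 cells expressing LAP1 and is applied at 0.3 µg/mL; score merges spot fluorescence near 667 nm with signal-to-noise over triplicate slides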
Sam68 (KHDRBS1) = test: Sam68 small-molecule binders, primary screen, biochemical, small-molecule microarray, 635 nm fluorescence (AID 1125); conditions: small-molecule microarray binding, higher = more signal;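 also: score merges 667 nm channel intensity with signal to noise over triplicate slides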
[7] = system: Chordin-like protein 2 (CHRDL2); test: CHRDL2 small-molecule binders, primary screen, biochemical, small-molecule microarray, 635 nm fluorescence (AID 1126); conditions: small-molecule microarray binding, fluorescence 635 nm; higher = more signal;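 also: printed compound slides probed with Chrdl2 protein at 4 µg/mL for 1 h at 4 C; score merges 667 nm emission intensity with signal to noise over three replicate slides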
[8] = molecular target: Concanavalin-A (Canavalia ensiformis) (UniProt P02866); test: ConA small-molecule binders, primary screen, artefact control for SMM control protein annotation, biochemical, small-molecule microarray, Alexa647 label, 635 nm (AID 1127); conditions: ConA-A647 binding fluorescence, higher = more signal;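 also: z combines 667 nm emission intensity with signal-to-noise across three replicate slides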
Chain of Concanavalin-A (Canavalia ensiformis) (P02866 whole entry, looked up): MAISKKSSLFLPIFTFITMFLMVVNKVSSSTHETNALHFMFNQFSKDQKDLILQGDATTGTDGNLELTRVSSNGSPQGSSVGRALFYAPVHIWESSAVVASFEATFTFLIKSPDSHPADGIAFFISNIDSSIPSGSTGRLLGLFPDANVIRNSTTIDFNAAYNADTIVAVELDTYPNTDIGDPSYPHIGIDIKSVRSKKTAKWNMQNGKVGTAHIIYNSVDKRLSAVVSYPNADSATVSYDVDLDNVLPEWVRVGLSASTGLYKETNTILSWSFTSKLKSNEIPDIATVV

[9] = anti-His antibody binders, primary screen, artefact control for SMM control protein annotation, biochemical, small-molecule microarray, 635 nm fluorescence (AID 1128); conditions: anti-His Alexa647 antibody binding, higher = more signal;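 also: score merges feature fluorescence with signal-to-noise for each printed compound spot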
[10] = system: Human papillomavirus type 1a E7 protein (residues 1-88); test: HPV1a E7 small-molecule binders, primary screen, biochemical, small-molecule microarray, residues 1-88, 635 nm (AID 1129); conditions: small-molecule microarray binding, fluorescence 635 nm; higher = more signal
[11] = molecular target: Focal adhesion kinase 1 (Homo sapiens) (UniProt Q05397); test: small-molecule microarray binders of FAK, primary screen, biochemical, 635/667 nm fluorescence, BSA, DTT (AID 1130); conditions: PTK2 binding, 635 nm fluorescence, higher = more signal;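 also: composite of spot emission at 667 nm and signal to noise over triplicate slides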
Chain of Focal adhesion kinase 1 (Homo sapiens) (Q05397 whole entry, looked up): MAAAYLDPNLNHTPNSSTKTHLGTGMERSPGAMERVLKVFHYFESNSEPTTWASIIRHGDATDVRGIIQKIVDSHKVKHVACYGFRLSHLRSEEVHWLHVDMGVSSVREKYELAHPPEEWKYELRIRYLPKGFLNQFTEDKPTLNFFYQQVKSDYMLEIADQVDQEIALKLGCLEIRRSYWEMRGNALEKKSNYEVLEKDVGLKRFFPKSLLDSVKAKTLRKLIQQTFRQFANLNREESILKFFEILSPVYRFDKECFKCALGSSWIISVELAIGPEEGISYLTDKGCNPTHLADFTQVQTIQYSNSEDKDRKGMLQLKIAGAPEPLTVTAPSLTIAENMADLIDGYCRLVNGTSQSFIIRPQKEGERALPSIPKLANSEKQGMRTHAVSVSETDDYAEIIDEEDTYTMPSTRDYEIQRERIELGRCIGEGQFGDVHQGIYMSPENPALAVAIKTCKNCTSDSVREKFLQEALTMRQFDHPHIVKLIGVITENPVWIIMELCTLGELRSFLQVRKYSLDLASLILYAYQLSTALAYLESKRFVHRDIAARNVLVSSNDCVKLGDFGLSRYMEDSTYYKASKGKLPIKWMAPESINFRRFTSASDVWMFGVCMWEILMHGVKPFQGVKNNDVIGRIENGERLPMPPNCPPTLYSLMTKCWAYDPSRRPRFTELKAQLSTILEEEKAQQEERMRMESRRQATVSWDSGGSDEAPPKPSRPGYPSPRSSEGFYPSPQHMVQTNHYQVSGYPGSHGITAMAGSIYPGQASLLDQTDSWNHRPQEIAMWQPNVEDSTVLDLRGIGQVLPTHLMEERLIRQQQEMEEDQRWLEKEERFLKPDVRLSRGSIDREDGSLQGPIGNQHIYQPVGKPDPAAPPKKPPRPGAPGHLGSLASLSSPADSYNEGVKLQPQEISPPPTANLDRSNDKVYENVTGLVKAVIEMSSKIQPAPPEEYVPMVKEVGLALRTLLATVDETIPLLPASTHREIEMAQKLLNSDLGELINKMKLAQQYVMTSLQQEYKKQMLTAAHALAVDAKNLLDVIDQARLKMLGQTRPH

[12] = system: Fibrinogen (Alexa647-labelled); test: fibrinogen binders on compound microarrays, profiling panel, artefact control for SMM control-protein annotation, biochemical, small-molecule microarray, 635/667 nm fluorescence (AID 1131); conditions: fibrinogen-A647 binding fluorescence, higher = more signal;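 also: z-score merges 667 nm fluorescence with per-spot signal-to-noise over triplicate slides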
[13] = molecular target: Follistatin (Homo sapiens) (UniProt P19883); test: follistatin binders on small-molecule microarrays, primary screen, biochemical, small-molecule microarray, 635/667 nm fluorescence (AID 1132); conditions: FST binding, 635 nm fluorescence, higher = more signal
Chain of Follistatin (Homo sapiens) (P19883 whole entry, looked up): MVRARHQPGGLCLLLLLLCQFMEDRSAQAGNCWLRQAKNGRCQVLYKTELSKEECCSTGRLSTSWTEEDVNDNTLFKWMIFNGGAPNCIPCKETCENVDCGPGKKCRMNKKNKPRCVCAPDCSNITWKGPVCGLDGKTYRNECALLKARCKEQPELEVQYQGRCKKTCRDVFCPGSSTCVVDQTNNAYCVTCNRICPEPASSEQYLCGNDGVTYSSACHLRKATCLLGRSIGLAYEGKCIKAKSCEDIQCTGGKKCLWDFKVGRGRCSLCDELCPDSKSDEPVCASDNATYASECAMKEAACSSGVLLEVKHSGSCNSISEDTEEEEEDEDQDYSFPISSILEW

[14] = molecular target: Fibroblast growth factor 2 (Homo sapiens) (UniProt P09038); test: FGF2 binders on small-molecule microarrays, primary screen, biochemical, small-molecule microarray, 635/667 nm fluorescence (AID 1133); conditions: small-molecule microarray binding, FGF2, fluorescence 635/667; higher = more signal
Chain of Fibroblast growth factor 2 (Homo sapiens) (P09038 whole entry, looked up): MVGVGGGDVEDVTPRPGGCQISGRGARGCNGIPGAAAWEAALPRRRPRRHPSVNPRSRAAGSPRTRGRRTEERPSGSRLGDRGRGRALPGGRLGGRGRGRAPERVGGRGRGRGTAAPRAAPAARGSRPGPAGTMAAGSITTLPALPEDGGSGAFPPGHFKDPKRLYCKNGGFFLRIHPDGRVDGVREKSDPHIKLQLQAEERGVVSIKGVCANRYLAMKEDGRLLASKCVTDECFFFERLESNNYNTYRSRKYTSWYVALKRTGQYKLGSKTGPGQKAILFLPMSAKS

[15] = mitochondrial membrane potential change in A549 cells, profiling panel, cell-based, JC-1 fluorescence, basal, 24 h, 100 nL (AID 1138); conditions: higher = more signal;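 also: A549 lung adenocarcinoma cells under basal conditions with no added stimulus; test concentration not given here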
Lefty1 = Lefty1 binders on small-molecule microarrays, primary screen, biochemical, small-molecule microarray, 635/667 nm fluorescence (AID 1139); conditions: small-molecule microarray binding, fluorescence 635/667; higher = more signal
[16] = system: wheat germ agglutinin (Triticum aestivum), Alexa647-labelled; test: wheat germ agglutinin binders on compound microarrays, profiling panel, artefact control for SMM control-protein annotation, biochemical, small-molecule microarray, 635/667 nm fluorescence (AID 1140); conditions: WGA-A647 binding, 635 nm fluorescence, higher = more signal;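 also: score merges 667 nm feature emission with signal to noise over triplicate slides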
[17] = molecular target: Luciferin 4-monooxygenase (Photinus pyralis) (UniProt P08659); test: firefly luciferase enzyme inhibitors, primary screen, biochemical, luminescence, purified enzyme, 2006 set (AID 1141); conditions: SteadyGlo luminescence, 30 min, higher = more signal, called active from +8 up or from −8 down;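 also: cell-free assay with purified firefly luciferase at 100 ng per well in PBS; test concentration not given here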
Chain of Luciferin 4-monooxygenase (Photinus pyralis) (P08659 whole entry, looked up): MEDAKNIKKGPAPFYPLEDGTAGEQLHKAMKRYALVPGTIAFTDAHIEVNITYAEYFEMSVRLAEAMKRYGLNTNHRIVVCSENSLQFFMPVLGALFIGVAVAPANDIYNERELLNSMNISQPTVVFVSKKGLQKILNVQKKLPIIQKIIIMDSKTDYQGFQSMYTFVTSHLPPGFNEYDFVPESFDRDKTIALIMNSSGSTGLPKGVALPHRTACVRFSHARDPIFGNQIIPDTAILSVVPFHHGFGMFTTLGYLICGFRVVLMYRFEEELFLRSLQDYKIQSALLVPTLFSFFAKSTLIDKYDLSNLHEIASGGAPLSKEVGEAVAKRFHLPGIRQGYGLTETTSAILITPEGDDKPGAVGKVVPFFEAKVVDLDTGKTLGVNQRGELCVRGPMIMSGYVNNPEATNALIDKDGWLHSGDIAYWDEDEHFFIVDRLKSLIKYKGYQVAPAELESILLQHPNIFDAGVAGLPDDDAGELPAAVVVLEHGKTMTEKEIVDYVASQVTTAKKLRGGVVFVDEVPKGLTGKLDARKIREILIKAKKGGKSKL

SMILES	composite z-score (Albumin (Bos taurus))	composite Z-score [1]	composite z-score [2]	composite z-score [3]	composite z-score [4]	composite z-score [5]	composite z-score [6]	composite z-score (Sam68 (KHDRBS1))	composite z-score [7]	composite z-score [8]	composite z-score [9]	composite z-score [10]	composite z-score [11]	composite z-score [12]	composite z-score [13]	composite z-score [14]	z-score [15]	composite z-score (Lefty1)	composite z-score [16]	z-score [17]
C=CCNC(=O)[C@@H]1[C@H]2C(=O)O[C@H](c3ccccc3)[C@H](c3ccccc3)N2[C@H](c2ccc(O)cc2)[C@@]12C(=O)N(C(=O)OCCOC)c1ccc(C#CCNC(N)=O)cc12	0.803	0.797 (inactive)	-0.0247	-0.0393	0.552	0.737	0.731	1.16	0.155	1.1	0.2	1.16	1.23	0.746	1.18	1.45	-0.564	1.03	0.834	-1.43 (inactive)
Cc1ccc(S[C@]2(C(=O)NCCCN(C)C)CC(=O)N(Cc3cc(C(F)(F)F)cc(C(F)(F)F)c3)[C@@H]2c2ccc(CO)cc2)cc1	0.384	0.624 (inactive)	-0.149	-0.106	0.874	0.616	0.357	-0.427	-0.869	-0.949	-0.237	-0.817	0.145	-0.603	-0.802	-1.33	0.134	-0.493	0.0796	-0.303 (inactive)
COC(=O)[C@@]1(Cc2ccc(F)cc2)[C@H]2c3cc(C(=O)N4CCCC4)n(CCCNc4ncc(C(F)(F)F)cc4Cl)c3C[C@H]2CN1C(=O)c1ccccc1	0.357	-0.585 (inactive)	0.69	0.362	0.728	2.01	-0.252	0.541	0.197	0.625	2.47	1.08	0.604	0.817	-0.0084	-0.903	0.742	-0.695	1.03	1.37 (inactive)
C=CCOC(=O)[C@H]1[C@@H]2C(=O)O[C@@H](c3ccccc3)[C@@H](c3ccccc3)N2[C@@H](c2ccc(OCCOC(=O)[C@H]3C[C@H]4C(=O)N[C@@H](CCCC[N+](C)(C)C)C(=O)N4[C@H]3c3ccc(O)cc3)cc2)[C@]12C(=O)Nc1ccc(I)cc12	-0.763	1.88 (inactive)	0.191	0.0482	-0.141	0.502	-0.432	1.11	1.11	0.401	1.24	1.08	0.38	-0.154	1.38	1.14	0.694	1.27	0.0577	-0.666 (inactive)
COC(=O)c1c(CC[C@@H](CO)NC(=O)NCCn2cc(C3(O)CCCC3)nn2)oc(C(C)=O)c1C(=O)OC	0.351	-0.79 (inactive)	-0.209	-0.128	0.745	0.603	-0.108	0.492	-0.505	-0.027	0.828	0.0881	0.182	0.292	-0.273	0.247	-0.415	0.199	0.128	0.7 (inactive)
